The source of these data is PubChem BioAssay (NCATS).

A short description of test [1]: AP1 Signaling Pathway (AID 357). Note: % is set by controls: 0 for no effect and ±100 for the full control effect. Particulars: ME-180 AP-1-bla reporter, EGF-induced, beta-lactamase ratio, 5 h; at 17.2 µM (top of the series) unless noted. The method in brief: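 Read-out was the 460nm/530nm emission ratio (excitation 405nm) after CCF4 loading for 2.5 hours at room temperature. Cells carried an AP-1-driven beta-lactamase reporter, were stimulated with EC50 EGF plus compound for 5 hours, and AC50 values came from titrations.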

The nature of test [2]: NFAT Signaling Pathway (AID 444).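 Note: carbachol stimulus at about its EC50 of 1 µM final; % is set by controls: 0 for no effect and ±100 for the full control effect.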 Particulars: Jurkat NFAT-bla M1, carbachol, beta-lactamase ratio, 5 h; at 17.2 µM (top of the series) unless noted. In short, it runs like this:
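Jurkat cells with NFAT-driven β-lactamase reporter and co-expressed M1 receptor, stimulated with carbachol (final 1 uM, ~EC50), compound titration, 5 h at 37 °C. CCF4 loaded 1 h at RT; 460/530 nm ratio gave %activity and AC50.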

A short description of test [3]: Stat Signaling Pathway (AID 446).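 Note: ME-180 cervical cancer cells given 40 pM IL-6 alongside compound; SIE-controlled beta-lactamase reporter measured as 460/530 nm FRET emission ratio; % is set by controls: 0 for no effect and ±100 for the full control effect.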 Particulars: ME-180 SIE beta-lactamase reporter, IL-6 stimulated, 5 h; at 17.2 µM (top of the series) unless noted. The method in brief: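 ME-180 cells carrying a SIE-driven beta-lactamase reporter are stimulated with 40 pM IL-6 for 5 h at 37C in the presence of compound. The 460/530 nm FRET substrate ratio is read after 2.5 h at RT. Data are normalised to 300 pM IL-6 and to 125 nM JAK inhibitor controls.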

For test [4], the target named is Glucocorticoid receptor (Homo sapiens) (UniProt P04150). In words: GR-GFP Redistribution (AID 450;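 active = compounds whose dose series gives a full or clear partial fitted curve of increased nuclear translocation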; note: potency is the fitted concentration of half-maximal effect).
Test [5] is described as follows: qHTS Assay for Identification of Small Molecule Agonists for Hypoxia Response Element Signaling Pathway (AID 914; active = well fitted activation curve with a large enough effect in the signal ratio, with a control signal flat, not every such curve was filed as active; the % refers to the signal ratio; note: potency is the fitted concentration of half-maximal effect; for activation: % of control where 0% means no effect). To be noted: ME-180 (cervical carcinoma) HRE-bla reporter, beta-lactamase ratio, CoCl2, 17 h; activation: active compounds read high. In short, it runs like this:
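Read-out: CCF4 FRET ratio of 460nm to 530nm emission (excitation 405nm) after 2.5 hours at room temperature, taken from HRE-bla ME-180 cells that had been exposed to compound and EC50 CoCl2 for 17 hours.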
For orientation: Quantitative high-throughput screening tests each substance at several concentrations.

Molecules are shown by their SMILES. A number with no mark means an inactive call. Records with an inconclusive call do not appear. Activity calls are given as the source filed them. Unless noted, calls come from the whole dose curve; as a rule, active = well fitted curve in either direction with a large enough effect (not every such curve was filed as active); inconclusive = small, poorly fitted or top-dose-only effect, or another doubt; inactive = flat fitted curve, though single readings scatter.

Chain of Glucocorticoid receptor (Homo sapiens) (P04150 whole entry, looked up): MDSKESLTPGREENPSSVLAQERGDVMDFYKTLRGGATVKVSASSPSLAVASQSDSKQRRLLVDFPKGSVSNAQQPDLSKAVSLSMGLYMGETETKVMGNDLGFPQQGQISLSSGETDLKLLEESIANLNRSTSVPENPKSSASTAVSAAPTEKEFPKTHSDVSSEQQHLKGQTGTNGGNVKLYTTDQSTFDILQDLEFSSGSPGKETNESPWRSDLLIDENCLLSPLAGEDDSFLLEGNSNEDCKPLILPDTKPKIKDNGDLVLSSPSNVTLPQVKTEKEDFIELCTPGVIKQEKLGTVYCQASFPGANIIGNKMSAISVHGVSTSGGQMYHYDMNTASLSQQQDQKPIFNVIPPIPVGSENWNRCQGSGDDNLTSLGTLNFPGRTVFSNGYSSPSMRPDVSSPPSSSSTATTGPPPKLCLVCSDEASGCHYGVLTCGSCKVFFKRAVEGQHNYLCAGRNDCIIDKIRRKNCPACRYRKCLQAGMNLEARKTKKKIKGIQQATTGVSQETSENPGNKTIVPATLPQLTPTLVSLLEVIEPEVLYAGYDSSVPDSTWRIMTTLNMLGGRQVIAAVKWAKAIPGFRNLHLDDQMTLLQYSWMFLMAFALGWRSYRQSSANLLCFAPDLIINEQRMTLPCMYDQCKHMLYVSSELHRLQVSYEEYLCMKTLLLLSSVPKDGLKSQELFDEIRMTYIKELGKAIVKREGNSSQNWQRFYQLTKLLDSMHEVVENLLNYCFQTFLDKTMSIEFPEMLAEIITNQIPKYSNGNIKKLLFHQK

With `COC(=O)C(NC(C)=O)(Nc1ccc(Br)cn1)C(F)(F)F` (stereo not given), the activity change, negative = inhibition was 0.568% in test [1] and 3.2% in test [2]. Moreover, the activity, negative = inhibition in test [3] is -10.2%. Moreover, in test [4], the Potency was more than 20.6 µM. In test [5], the activation is 3.3%.
Consider `CCOC(=O)C(CC(=O)O)N1CCCCC1` (stereo not given), for which the activity change, negative = inhibition in test [1] is 4.69%; in test [2], 10.9%. Further, the activity, negative = inhibition in test [3] is 3.36%. Moreover, in test [4], the Potency was more than 20.6 µM. Also, the activation in test [5] is 11.2%.
Regarding `Cc1ccc(C(=O)/C=C/Nc2cccc(O)c2)cc1`, the activity change, negative = inhibition was 10.4% in test [1] and 1.57% in test [2]. Besides, the activity, negative = inhibition in test [3] was -17.8%. The figures for the Potency in test [4] and in test [5] were more than 20.6 µM and 10 µM (active), respectively.
Take `CN(Cc1ccccc1)Cc1c[nH]c2ccccc12`: the activity change, negative = inhibition in test [1] is 15.6%; in test [2], -28.7%. Further, the activity, negative = inhibition in test [3] is 7.69%. The Potency in test [4] was more than 20.6 µM. Besides, the activation in test [5] was -19.8%.
Taken in the same sequence, the figures for `Cc1nn(CCO)c2c1C(=O)CCC2` were 3.9%, -9.31%, 5.4%, more than 20.6 µM and 12.2%.
On to `COC(=O)C1=C(N)Oc2cc(C)[nH]c(=O)c2C1c1ccncc1` (stereo not given), for which the activity change, negative = inhibition was -8.66% in test [1] and 2.47% in test [2]. In addition, the activity, negative = inhibition in test [3] is -7.56%. Further, the Potency in test [4] is more than 20.6 µM. The activation in test [5] is 2.44%.
With `CN(C)c1ccc(C=Nc2cnn(C)c2C(N)=O)cc1`, the results for the activity change, negative = inhibition in test [1] and in test [2] were -9.71% and 2.44%, respectively. For the same compound, in test [3], the activity, negative = inhibition is -12.3%. Moreover, the Potency in test [4] is more than 20.6 µM. In addition, the activation in test [5] was -1.16%.
Taken in the same sequence, the figures for `Cc1ccc(S(=O)(=O)N(CC(O)CN2CCOCC2)c2cc(Cl)ccc2Cl)cc1` (stereo not given) were 0.294%, -11%, -1.96%, more than 20.6 µM and 11.1%.
As for `O=c1cc(N2CCCCC2)nc2n1CCCS2`, the activity change, negative = inhibition in test [1] was -18.5%; in test [2] it was -21.5%. In addition, the activity, negative = inhibition in test [3] is -10.2%. Also, the Potency in test [4] was more than 20.6 µM; in test [5], 6.31 µM (active).
For `CCOC(=O)c1c(CNCCN(CC)CC)n(C)c2cc(Br)c(OC)cc12`, the activity change, negative = inhibition in test [1] was 5.94%; in test [2] it was 5.36%. The activity, negative = inhibition in test [3] is -6.2%. In test [4], the Potency is more than 20.6 µM. Moreover, the activation in test [5] is -9.75%.
Take `CC(C)OC(=O)C(CC(=O)O)NCc1ccccc1` (stereo not given): the activity change, negative = inhibition was -7.38% in test [1] and 10.6% in test [2]. Besides, in test [3], the activity, negative = inhibition is 5.04%. In addition, in test [4], the Potency is more than 20.6 µM. Further, the activation in test [5] is 19.8%.
Taken in the same sequence, the figures for `COCCCn1c(C)nc2c(c1=O)c1nc3ccccc3nc1n2CCc1ccccc1` were -6.69%, -1.98%, -10%, more than 20.6 µM and -19.8%.
In the case of `C=CCn1c(N)c(C(=O)OC(C)(C)C)c2nc3ccccc3nc21`, the activity change, negative = inhibition in test [1] is -16.9%; in test [2], 3.64%. Also, the activity, negative = inhibition in test [3] was -6.1%. The results for the Potency in test [4] and in test [5] were more than 20.6 µM and 10 µM (active), respectively.
As for `CN(C=C1C(=O)CC(C)(C)CC1=O)CCN1CCNCC1`, the activity change, negative = inhibition is 19.5% in test [1] and -19.2% in test [2]. Moreover, the activity, negative = inhibition in test [3] is 4.61%. The Potency in test [4] was more than 20.6 µM. Also, the activation in test [5] was -4.98%.
